3T3 cytotox: kills NIH 3T3 cells; NIH 3T3 viability, CellTiter-Glo ATP luminescence, 48-72 h; Potency, µM (doses to about 96.7 µM), inactives show at the highest dose activity change, negative = cytotoxicity, hits mostly inhibitors; 94,000 tested, 4.3% active; AID 1345082; note: nearly all actives have a fitted effect of over 55% in size
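NIH 3T3 cells at 400 cells/well received 23 nL of compound by pintool and were incubated 48 or 72 h at 37 °C. Viability was read as ATP-coupled CellTiter-Glo luminescence.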
hNpr1 antagonist: antagonists of human natriuretic peptide receptor Npr1; Potency, µM (titrated, usually from 46.3 µM), inactives show at the top dose activity change, negative = inhibition, usual class: inhibitors; HEK293 hNpr1 GloSensor cGMP, ANP-stimulated luminescence; AID 1347048; 76,000 tested, 1.6% active; P16066; calls by dose curve; note: nearly all actives have a fitted effect of over 60% in size
Target sequence (P16066 whole entry, looked up): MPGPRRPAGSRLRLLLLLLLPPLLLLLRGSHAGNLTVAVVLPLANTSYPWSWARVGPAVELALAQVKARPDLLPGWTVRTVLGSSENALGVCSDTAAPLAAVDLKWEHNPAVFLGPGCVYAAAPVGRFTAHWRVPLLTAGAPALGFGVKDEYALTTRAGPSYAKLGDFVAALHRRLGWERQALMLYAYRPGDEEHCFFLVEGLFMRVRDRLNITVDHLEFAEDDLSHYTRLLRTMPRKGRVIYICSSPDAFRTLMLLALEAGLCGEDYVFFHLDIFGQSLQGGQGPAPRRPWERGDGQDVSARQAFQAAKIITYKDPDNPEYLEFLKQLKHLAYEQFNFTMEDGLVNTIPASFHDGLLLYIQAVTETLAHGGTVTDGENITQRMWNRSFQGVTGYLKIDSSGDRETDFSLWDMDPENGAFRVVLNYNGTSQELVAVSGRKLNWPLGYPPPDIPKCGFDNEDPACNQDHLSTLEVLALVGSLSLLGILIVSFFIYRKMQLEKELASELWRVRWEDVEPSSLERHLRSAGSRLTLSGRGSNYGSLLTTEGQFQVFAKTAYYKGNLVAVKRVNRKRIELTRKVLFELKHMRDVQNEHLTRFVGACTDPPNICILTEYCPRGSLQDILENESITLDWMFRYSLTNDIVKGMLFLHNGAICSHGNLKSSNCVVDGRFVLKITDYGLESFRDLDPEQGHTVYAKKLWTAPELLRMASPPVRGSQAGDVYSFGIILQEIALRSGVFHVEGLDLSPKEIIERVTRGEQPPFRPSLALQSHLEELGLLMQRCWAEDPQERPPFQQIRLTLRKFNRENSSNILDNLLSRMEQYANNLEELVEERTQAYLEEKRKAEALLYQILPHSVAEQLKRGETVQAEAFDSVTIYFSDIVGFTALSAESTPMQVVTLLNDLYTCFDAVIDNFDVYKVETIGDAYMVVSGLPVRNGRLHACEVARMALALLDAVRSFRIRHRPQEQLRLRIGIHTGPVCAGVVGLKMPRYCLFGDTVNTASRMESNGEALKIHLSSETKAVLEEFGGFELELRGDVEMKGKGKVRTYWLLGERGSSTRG
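HEK293 cells stably expressing human Npr1 and cGMP GloSensor pGS-40F, loaded 2 h with 2% GloSensor reagent, given compound 30 min at room temperature. Luminescence read before and 20 min after 0.1 nM hNppA.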
FLuc inh: Photinus pyralis luciferase inhibition. P08659. purified P. pyralis luciferase, luminescence, biochemical. Potency, µM (series often up to 115 µM), actives largely listed as inhibitors. 76,000 tested, 2.5% active. AID 1347043; note: nearly all actives have a fitted effect of over 65% in size
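FLuc 10nM, D-luciferin 10uM, ATP 10uM, Mg acetate 10mM, Tris acetate pH 7.5, Tween/BSA; cpd qHTS; enzyme added last; CCD luminescence.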
HEK cytotox: HEK 293 cell cytotoxicity; Potency, µM (doses to about 115 µM), for the others: at the top dose activity change, negative = cytotoxicity, usual class: inhibitors; AID 1345083; 94,000 tested, 6.6% active; HEK 293 viability, ATP luminescence (CellTiter-Glo), 48-72 h; note: nearly all actives have a fitted effect of over 60% in size
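HEK 293 cells at 250 cells/well were exposed to compounds by pintool transfer for 48 or 72 hr at 37 degree Celsius, 5% CO2. Viability was read as ATP-coupled luminescence with CellTiter-Glo after 10 min at room temperature.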
* = called active by the depositor; i = inactive; ? = inconclusive; . = not tested or not shown; [ ] = another dose, or the depositor's remark. This is a sample that favours compounds with a hit; in the whole collection about 11% have one here. Unless noted, calls come from the whole dose curve; as a rule, active = well fitted curve in the direction sought with a large enough effect; inconclusive = small, poorly fitted or top-dose-only effect, or another doubt; inactive = no such curve, though single readings can be large; an effect the other way counts as inactive or inconclusive. % is set by controls: 0 for no effect and ±100 for the full control effect; potency is the fitted concentration of half-maximal effect.

SMILES	3T3 cytotox	hNpr1 antagonist	FLuc inh	HEK cytotox
Cc1ccc(CC(=O)N2CCC(c3n[nH]c(=O)n3-c3ccc(C)cc3)CC2)cc1	?	-6.7%	i	4.5%
COc1ccccc1-c1cccc(C(=O)N2CCC[C@H]2C(=O)NCc2ccccc2F)c1	-25.5%	.	.	?
N#Cc1ccc(CN2CCC3(C2)C(=O)N(c2ccccc2)c2ccccc23)cc1 (stereo not drawn)	?	.	.	15.8µM*
COCc1nc2nc(-c3ccccc3)c(-c3ccc(OC)nc3)cc2n1C	-27.0%[138 µM]	-9.7%[70.6 µM]	i	?
CCCCCC(=O)Nc1nc2c(s1)C[C@@H]1[C@](C)(CO)[C@H](O)CC[C@@]1(C)[C@@H]2CC(=O)Nc1cccc(O)c1	?	-14.9%	i	?
COc1ccc(-c2cc(C(=O)NC3CC3)c3c(C4CCCNC4)noc3n2)cc1 (stereo not drawn)	31.6µM*	.	.	31.6µM*
c1ccc(Cc2noc(-c3nc(-c4ccc5c(c4)OCO5)no3)n2)cc1	-9.6%	2.8%	i	-7.8%
CN(C)C(=O)c1n[nH]c2c1CN(C(=O)c1cccc(Cl)c1)CC2	-13.3%	-7.5%	i	-5.1%
O=C(NCc1ccccc1F)C1CCCN(Cc2cccc(-c3cccs3)c2)C1 (stereo not drawn)	39.8µM*	.	.	44.7µM*
CNC(=O)CCn1ncc2cc(OC3CCc4cccc(-c5cnn(C)c5)c43)ccc21 (stereo not drawn)	?	1.3%[70.6 µM]	i	50.1µM*
CC1Oc2ccc(NC(=O)Cc3ccc(F)cc3)cc2CN(Cc2ccc(Cl)cc2)C1=O (stereo not drawn)	28.2µM*	-24.3%	i	39.8µM*
COc1ccc(NC(=O)c2c(OC)cc(=O)n3c2CCCC3)c(OC)c1	-11.8%	-11.5%	i	-2.3%
O=C(C[C@@H]1CCNC[C@@H]1Cc1cc(COc2ccccc2)on1)NCc1ccccc1	?	-25.7%[70.6 µM]	i	79.4µM*
Cc1nn(-c2ccccc2)c2c1C(C1CC1)N(C1CN(C(=O)C3CCCC3)C1)C2=O (stereo not drawn)	35.5µM*	.	.	44.7µM*
CC(C)c1ccc(CN2CCCC3(CCN(C(=O)c4ccnn4C)C3)C2)cc1 (stereo not drawn)	-26.8%	-14.9%	i	39.8µM*
O=C(NCc1ccccc1)Nc1cccc(-c2nnc3n2CCCC3)c1	-14.2%	-2.7%	i	?
Cc1nn2c(c1-c1cccnc1N1CCOCC1)N(CC1CC1)CCC2	39.8µM*	-4.5%[70.6 µM]	i	?
CCOC(=O)C[C@@H]1C[C@@H](C(C)C)[C@H](CNC(=O)c2ccncc2)C=C1C	?	?	i	89.1µM*
COc1ccc(-c2cc(-c3ccncc3)c3cncn3c2)cc1	35.5µM*	-11.6%[70.6 µM]	?	?
COc1ccc(-c2cc(N3CCCN(C(=O)c4ccc(OC)cc4OC)CC3)n[nH]2)cc1	?	?	i	39.8µM*
COc1ccc(Nc2cc3c(cn2)CN(C)CCN3)cc1OC	?	-1.3%[70.6 µM]	i	-29.8%[172 µM]
CCCS(=O)(=O)NC[C@@H]1C=C(C)[C@H](Cc2nnc(-c3ccccc3F)o2)C[C@H]1C(C)C	25.1µM*	-13.6%	i	22.4µM*
CCOc1ccccc1NC(=O)N1CCC(c2cc(-c3cccc(OC)c3)n[nH]2)CC1	35.5µM*	-22.9%	i	?
CC1(c2ccccc2)N(Cc2ccccc2)C(=O)OC12CCN(Cc1c[nH]c3ccccc13)CC2 (stereo not drawn)	22.4µM*	?	i	28.2µM*
O=C(NCc1ccc2c(c1)OCO2)C1Cn2cccc2C(=O)N1Cc1cccnc1 (stereo not drawn)	-1.1%	-13.9%	i	-0.6%
CN(Cc1cccc2ccccc12)C1CCOc2ccccc21 (stereo not drawn)	?	24.1%[70.6 µM]	i	?
O=C(c1ccc(C(F)(F)F)cc1)N1CCC2(CC1)CCN(Cc1cccs1)c1ccccc1O2	12.6µM*	-10.6%	i	25.1µM*
Cc1nc2c(c(-c3ccc(O)cc3)n1)CN(Cc1ccc(C(F)(F)F)cc1)CC2	-31.2%	-1.4%	i	?
COc1ccc(-c2noc([C@@H]3CCCN3C(=O)c3ccc(C)c(C)c3)n2)cc1	?	-14.7%	i	?
Cc1nonc1CN1CCN(c2cc(C3CC(N)C3)nc(N)n2)CC1 (stereo not drawn)	-15.0%	1.9%	i	-17.8%

Source: PubChem
